We go through eleven molecules from ChEMBL document CHEMBL3988442, “University of Dundee, Small-Polar-MMV Screening Library” (2021).

What all share (parameters): scale not given: direction of the effect not stated beside the values
In assay [1] the target is Protein translocase subunit SecA (Escherichia coli (strain K12)) (UniProt P10408). As to the kind of experiment: Assay to Identify E. coli SecA ATPase Inhibitors. It counts as functional. The settings on record: 30 µM.
In assay [2] the target is T1, Ubiquitin-activating enzyme e1, putative (Leishmania donovani (strain BPK282A1)) (UniProt E9BSI1).
T1 sequence (whole entry): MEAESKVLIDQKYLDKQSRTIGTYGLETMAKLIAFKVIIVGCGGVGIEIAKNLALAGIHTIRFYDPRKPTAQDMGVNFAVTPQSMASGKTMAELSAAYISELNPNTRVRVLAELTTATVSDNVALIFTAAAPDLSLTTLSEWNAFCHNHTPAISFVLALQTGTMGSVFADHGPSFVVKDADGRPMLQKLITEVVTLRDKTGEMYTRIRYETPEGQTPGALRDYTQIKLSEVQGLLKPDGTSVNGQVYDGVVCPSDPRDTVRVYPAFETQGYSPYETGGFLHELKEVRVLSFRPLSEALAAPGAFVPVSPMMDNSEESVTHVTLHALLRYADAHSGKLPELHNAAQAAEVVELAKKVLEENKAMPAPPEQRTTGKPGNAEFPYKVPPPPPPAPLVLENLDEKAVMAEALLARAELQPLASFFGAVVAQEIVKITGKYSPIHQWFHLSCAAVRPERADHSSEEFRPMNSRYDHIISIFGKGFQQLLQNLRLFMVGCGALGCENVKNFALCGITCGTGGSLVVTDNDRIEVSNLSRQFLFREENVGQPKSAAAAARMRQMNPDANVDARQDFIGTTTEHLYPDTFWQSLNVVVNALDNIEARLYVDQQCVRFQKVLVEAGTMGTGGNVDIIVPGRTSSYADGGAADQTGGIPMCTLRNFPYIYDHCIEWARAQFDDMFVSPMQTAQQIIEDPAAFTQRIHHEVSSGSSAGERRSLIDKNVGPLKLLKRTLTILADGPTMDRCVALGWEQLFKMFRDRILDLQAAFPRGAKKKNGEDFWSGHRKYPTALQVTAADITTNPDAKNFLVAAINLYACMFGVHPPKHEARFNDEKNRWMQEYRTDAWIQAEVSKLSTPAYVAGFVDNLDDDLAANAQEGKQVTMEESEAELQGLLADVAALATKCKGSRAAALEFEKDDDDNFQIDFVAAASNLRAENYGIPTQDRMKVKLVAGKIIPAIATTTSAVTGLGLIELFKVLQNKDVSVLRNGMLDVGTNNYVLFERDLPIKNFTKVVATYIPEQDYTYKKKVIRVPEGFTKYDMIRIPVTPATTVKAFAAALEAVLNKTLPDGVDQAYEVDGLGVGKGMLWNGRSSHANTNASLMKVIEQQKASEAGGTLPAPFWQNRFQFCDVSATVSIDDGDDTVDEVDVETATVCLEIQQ
The assay can be described thus: Leishmania donovani Ubiquitin Activating Enzyme (LdE1). It is filed as functional. The settings on record: 30 µM.

Assay [3] concerns the target AMP-activated protein kinase, AMPK (Homo sapiens) (UniProt P54646+O43741+P54619+Q9UGJ0+Q9Y478+Q13131+Q9UGI9). The assay can be described thus: AMP-dependent Kinase enzyme assay. An in vitro enzyme assay that detects ADP turnover that is directly proportional to AMPK activity. This uses naive AMPK that is activated during the assay with MK-8722. It counts as functional. The settings on record: 30 µM.

The target of assay [4] is Sialic acid-binding Ig-like lectin 9 (Homo sapiens) (UniProt Q9Y336). The assay can be described thus: Hs-Siglec9 ALPHAscreen SOP 20170721. Conditions: 10 µM.
Sialic acid-binding Ig-like lectin 9 (Homo sapiens), sequence (Q9Y336 whole entry): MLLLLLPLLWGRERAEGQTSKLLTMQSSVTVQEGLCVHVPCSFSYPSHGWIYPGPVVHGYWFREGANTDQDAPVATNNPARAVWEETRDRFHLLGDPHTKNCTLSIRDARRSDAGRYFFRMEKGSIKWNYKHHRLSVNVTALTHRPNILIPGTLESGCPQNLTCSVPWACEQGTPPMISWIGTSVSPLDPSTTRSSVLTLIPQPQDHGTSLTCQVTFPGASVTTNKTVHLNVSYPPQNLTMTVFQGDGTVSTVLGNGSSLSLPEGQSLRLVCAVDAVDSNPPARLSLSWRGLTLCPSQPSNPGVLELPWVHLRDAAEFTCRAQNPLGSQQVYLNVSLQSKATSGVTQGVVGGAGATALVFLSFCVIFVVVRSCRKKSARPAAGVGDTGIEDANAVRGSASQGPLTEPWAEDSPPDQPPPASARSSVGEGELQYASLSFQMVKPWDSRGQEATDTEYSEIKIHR
The next assay has as its system Trypanosoma cruzi. The assay can be described thus: Trypanosoma cruzi phosphomannomutase and mannose-1-phosphate guanylyltransferase assay. It counts as functional. Conditions: 10 µM.
Assay [5] concerns the target T2, Arginase-2, mitochondrial (Homo sapiens) (UniProt P78540).
T2 sequence (whole entry): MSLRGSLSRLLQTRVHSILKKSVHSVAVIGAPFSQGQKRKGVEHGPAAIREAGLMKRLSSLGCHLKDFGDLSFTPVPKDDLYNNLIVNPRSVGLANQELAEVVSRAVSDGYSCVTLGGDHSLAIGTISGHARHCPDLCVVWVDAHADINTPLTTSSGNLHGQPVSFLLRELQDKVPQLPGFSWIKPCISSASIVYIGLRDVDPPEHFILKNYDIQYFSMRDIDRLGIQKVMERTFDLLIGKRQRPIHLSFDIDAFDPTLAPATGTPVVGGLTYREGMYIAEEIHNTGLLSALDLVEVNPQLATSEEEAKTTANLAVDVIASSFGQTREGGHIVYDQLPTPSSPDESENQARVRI
The assay can be described thus: in vitro enzyme assay to detect the production of urea directly proportional to the activity of Arginase II. Note: in the data most compounds retested in dose-response had high values. It counts as functional. Conditions: 33.3 µM.

In assay [6] the target is T3, Proteasome subunit beta (Trypanosoma cruzi) (UniProt O96673).
T3 sequence (whole entry): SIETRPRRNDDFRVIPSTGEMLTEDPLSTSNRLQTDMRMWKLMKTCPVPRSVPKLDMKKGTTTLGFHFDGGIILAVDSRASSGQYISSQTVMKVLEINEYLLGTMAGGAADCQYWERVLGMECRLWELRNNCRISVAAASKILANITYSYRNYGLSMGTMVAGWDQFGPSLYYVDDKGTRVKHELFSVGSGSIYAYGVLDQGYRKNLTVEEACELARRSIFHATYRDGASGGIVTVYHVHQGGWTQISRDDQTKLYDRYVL
As to the kind of experiment: Trypanosoma cruzi proteasome chymotrypsin-like activity (TcProtChymo) assay. Note: in the data most compounds retested in dose-response had high values. It counts as functional. The settings on record: 9.37 µM.

The species named for another assay is Homo sapiens. As to the kind of experiment: To identify inhibition of the IFN signalling (Jak-Stat) pathway via expression of an eGFP reporter gene under the control of an IFN-stimulated response element (ISRE) containing MxA promoter. It is filed as functional. The settings on record: 30 µM. In general terms: Reporter assays use an easily measured gene product as a stand-in for the process of interest.

Assay [7] addresses T4, Tyrosyl-tRNA synthetase, putative (Trypanosoma cruzi (strain CL Brener)) (UniProt Q4DSP6).
T4 sequence (whole entry): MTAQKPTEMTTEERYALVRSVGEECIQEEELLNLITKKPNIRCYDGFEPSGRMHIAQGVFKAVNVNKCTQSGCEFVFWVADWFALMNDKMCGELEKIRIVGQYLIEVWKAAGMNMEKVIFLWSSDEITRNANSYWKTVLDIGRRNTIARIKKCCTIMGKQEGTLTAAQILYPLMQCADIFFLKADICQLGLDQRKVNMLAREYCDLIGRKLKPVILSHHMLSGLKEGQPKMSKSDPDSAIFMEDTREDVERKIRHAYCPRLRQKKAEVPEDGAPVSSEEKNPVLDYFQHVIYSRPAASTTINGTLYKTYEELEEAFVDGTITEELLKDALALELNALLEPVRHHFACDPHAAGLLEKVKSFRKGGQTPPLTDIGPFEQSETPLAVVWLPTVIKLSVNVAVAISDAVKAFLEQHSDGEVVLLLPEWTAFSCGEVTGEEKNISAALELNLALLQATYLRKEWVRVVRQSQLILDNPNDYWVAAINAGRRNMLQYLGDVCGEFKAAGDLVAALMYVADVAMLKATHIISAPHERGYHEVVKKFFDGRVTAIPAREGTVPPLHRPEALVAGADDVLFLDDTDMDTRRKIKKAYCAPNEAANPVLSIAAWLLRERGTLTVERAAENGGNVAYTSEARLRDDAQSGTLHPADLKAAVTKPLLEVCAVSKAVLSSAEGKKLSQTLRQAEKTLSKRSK
As to the kind of experiment: Trypanosoma cruzi tyrosyl tRNA synthetase (TcYRS) _High Tyrosine SOP. Note: in the data most compounds retested in dose-response had high values. It counts as functional. The settings on record: 30 µM.

The target in assay [8] is T4, Tyrosyl-tRNA synthetase, putative (Trypanosoma cruzi (strain CL Brener)). The assay can be described thus: Trypanosoma cruzi tyrosyl tRNA synthetase (TcYRS) SOP. It is filed as functional. Conditions: 30 µM.
Assay [9] has as its target Chromo domain-containing protein 1 (Saccharomyces cerevisiae (strain ATCC 204508 / S288c) (Baker's yeast)) (UniProt P32657). The assay can be described thus: ScCHD-1 Enzyme Inhibition Assay. Note: in the data most compounds retested in dose-response had high values. It is filed as functional. Conditions: 30 µM.

For some of these results: Entries with a potency or affinity are not part of this list.

Chromo domain-containing protein 1 (Saccharomyces cerevisiae (strain ATCC 204508 / S288c) (Baker's yeast)), sequence (P32657 whole entry, the tested form may be a part): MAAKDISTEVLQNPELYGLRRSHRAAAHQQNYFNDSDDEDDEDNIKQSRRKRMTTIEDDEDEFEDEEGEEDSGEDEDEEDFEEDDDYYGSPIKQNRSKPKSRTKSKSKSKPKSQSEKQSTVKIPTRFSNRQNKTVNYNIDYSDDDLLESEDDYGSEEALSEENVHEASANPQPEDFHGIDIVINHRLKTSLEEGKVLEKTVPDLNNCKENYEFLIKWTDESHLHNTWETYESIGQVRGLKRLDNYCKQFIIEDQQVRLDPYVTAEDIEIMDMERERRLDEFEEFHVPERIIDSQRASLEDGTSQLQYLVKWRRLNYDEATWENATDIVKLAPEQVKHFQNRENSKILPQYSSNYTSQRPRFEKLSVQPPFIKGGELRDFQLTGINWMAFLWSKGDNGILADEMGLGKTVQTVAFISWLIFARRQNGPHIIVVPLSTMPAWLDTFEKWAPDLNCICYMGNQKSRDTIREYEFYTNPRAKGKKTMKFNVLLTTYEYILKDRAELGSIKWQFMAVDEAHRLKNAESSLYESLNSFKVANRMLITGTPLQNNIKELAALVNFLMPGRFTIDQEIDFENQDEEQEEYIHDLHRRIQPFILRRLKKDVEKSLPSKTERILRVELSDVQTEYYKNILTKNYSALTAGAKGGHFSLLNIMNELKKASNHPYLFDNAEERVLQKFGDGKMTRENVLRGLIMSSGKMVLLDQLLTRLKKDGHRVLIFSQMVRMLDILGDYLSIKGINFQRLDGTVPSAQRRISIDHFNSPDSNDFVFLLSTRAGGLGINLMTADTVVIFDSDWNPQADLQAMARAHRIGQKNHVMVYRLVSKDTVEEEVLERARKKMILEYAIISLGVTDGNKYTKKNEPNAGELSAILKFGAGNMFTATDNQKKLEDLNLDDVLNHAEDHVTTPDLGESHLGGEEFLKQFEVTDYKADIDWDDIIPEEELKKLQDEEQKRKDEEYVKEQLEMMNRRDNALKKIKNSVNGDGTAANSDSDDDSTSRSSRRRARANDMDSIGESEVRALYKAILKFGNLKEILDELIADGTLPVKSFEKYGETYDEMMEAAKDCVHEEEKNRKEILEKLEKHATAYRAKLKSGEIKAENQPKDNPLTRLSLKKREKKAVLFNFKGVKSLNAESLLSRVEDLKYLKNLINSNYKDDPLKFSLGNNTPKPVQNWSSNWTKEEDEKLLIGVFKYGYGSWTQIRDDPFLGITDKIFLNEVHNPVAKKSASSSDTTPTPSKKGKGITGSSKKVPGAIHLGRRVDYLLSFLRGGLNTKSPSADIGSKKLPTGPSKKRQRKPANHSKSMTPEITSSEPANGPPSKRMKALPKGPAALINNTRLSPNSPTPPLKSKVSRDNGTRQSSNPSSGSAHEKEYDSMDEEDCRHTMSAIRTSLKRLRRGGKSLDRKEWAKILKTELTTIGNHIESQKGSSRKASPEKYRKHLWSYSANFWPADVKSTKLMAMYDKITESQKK
Protein translocase subunit SecA (Escherichia coli (strain K12)), sequence (P10408 whole entry): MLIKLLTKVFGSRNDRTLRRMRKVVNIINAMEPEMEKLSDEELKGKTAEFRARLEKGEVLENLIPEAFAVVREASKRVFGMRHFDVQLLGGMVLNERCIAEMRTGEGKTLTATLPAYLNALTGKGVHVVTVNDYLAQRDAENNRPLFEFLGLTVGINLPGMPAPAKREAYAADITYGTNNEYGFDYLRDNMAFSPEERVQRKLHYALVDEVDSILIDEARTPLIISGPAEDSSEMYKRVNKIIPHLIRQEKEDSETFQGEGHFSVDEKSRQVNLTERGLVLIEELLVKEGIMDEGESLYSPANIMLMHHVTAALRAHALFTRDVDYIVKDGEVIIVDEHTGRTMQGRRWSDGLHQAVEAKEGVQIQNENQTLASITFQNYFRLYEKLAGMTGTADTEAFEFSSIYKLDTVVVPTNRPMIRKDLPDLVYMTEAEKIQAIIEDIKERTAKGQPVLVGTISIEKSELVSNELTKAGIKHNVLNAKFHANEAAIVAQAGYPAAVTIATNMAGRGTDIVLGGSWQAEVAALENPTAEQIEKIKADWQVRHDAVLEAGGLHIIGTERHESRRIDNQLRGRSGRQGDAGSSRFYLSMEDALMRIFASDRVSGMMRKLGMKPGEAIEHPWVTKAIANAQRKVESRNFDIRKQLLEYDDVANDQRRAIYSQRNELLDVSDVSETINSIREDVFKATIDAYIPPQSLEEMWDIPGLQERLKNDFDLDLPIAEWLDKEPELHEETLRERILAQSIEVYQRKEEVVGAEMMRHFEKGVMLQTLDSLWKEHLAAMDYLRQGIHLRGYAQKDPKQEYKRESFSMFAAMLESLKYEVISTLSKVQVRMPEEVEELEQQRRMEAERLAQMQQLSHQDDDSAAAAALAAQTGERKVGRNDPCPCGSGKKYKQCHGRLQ

As to `CS(=O)(=O)Cc1cccc(C(=O)NCC2Cc3ccccc3O2)c1` (stereo unspecified), the Percent Effect was -4.91% in assay [1]; 5.48% in [2]; 2.31% in assay [3]; 0.841% in [4]; -2.74% in the assay on Trypanosoma cruzi; 5.46% in assay [5]. The Percent Effect in assay [6] was 17.9%; in the assay filed under Homo sapiens it was -3.29%; in assay [7], 2.15%; in assay [8], 15%; in assay [9] it was -4.73%.

With `CN(CCc1ccccc1)c1cnn(CC(=O)N2CCSCC2)c(=O)c1`, the Percent Effect in assay [1] was -1.2%; in assay [2], 0%; in assay [3], 19.7%; in [4], 12.4%; with Trypanosoma cruzi, -4.5%; in assay [5] it was 2.73%. Besides, the Percent Effect in [6] is -1.6%; in the assay listed under Homo sapiens, 4.15%; in [7] it was 1.07%; in assay [8], 2.5%; in assay [9], 0.365%.

For the molecule `Nc1cc2c(nn1)CCN(C(=O)CC1CCCC1)C2`, the Percent Effect in assay [1] is -3.9%; in [2], 10.1%; in [3], -4.63%; in [4], 16.5%; with Trypanosoma cruzi, -3.12%; in [5], -0.38%. Besides, the Percent Effect was -0.246% in assay [6]; -1.92% in the assay listed under Homo sapiens; 7.39% in [7]; 13.9% in assay [8]; -5.84% in assay [9].

Turning to `Cc1ccc(CNC(=O)Nc2nnc(C)s2)cn1`, the Percent Effect in assay [1] was -1.62%; in assay [2] it was 23.7%; in assay [3] it was 1.54%; in assay [4], -3.95%; in the assay on Trypanosoma cruzi, 1.03%; in assay [5], 2.16%. The Percent Effect was 15.1% in assay [6]; 1.76% in the assay listed under Homo sapiens; 8.37% in [7]; 25.9% in assay [8]; -9.14% in [9].

On to `COc1ccc(C(=O)N2CCCCC2c2nc(C)cs2)nn1` (stereo unspecified), for which the Percent Effect in assay [1] is -4.04%; in [2] it was 2.6%; in assay [3] it was -3.01%; in assay [4], 4.77%; in the assay with Trypanosoma cruzi, 10.3%; in assay [5], 3.2%. In addition, the Percent Effect was -4.39% in assay [6]; 7.94% in the assay filed under Homo sapiens; 5.83% in [7]; 14.6% in [8]; 69.5% in [9].

Turning to `CN1CCN(Cc2ccccc2CNC(=O)c2ccc(Br)cc2F)CC1`, the Percent Effect in assay [1] was -2.05%; in assay [2] it was 5.41%; in assay [3], -1.3%; in [4], 7.25%; in the assay on Trypanosoma cruzi it was -1.86%; in assay [5] it was 3.72%. Further, the Percent Effect in [6] is 3.35%; in the assay listed under Homo sapiens, 9.27%; in assay [7], 5.38%; in [8], 11.1%; in [9], -4.37%.

Regarding `COCC1CC2(CCN(C(=O)c3cccc(C)c3)CC2)CO1` (stereo unspecified), the Percent Effect in assay [1] is -0.162%; in [2] it was 5.2%; in assay [3] it was 3.05%; in assay [4] it was 6.28%; with Trypanosoma cruzi, -1.68%; in assay [5] it was -1.94%. Also, the Percent Effect in [6] is 1.74%; in the assay listed under Homo sapiens it was -8.87%; in [7], -3.17%; in assay [8], -3.85%; in assay [9] it was -5.05%.

Turning to `O=C(NCc1cnc2n1CCN(c1ncc(F)cn1)CC2)C1CCC1`, the Percent Effect is -3.67% in [1]; 0% in [2]; 0.174% in assay [3]; 23.6% in assay [4]; 2.83% in the assay on Trypanosoma cruzi; 1.24% in assay [5]. In addition, the Percent Effect is -0.772% in assay [6]; -4.55% in the assay filed under Homo sapiens; 4.3% in [7]; 3.7% in assay [8]; 0.0919% in [9].

`Cc1cnn(CCNCc2ccc(C#N)cc2F)c1`: the Percent Effect in [1] is -5.04%; in assay [2], 10.8%; in [3] it was -4.08%; in assay [4] it was 8.42%; in the assay with Trypanosoma cruzi, -2.51%; in [5], 0.554%. The Percent Effect was 5.75% in [6]; 7.34% in the assay filed under Homo sapiens; 6.93% in assay [7]; 13.4% in assay [8]; -0.768% in [9].

Regarding `O=C1N(c2ccc(F)cc2)Cc2nc(=O)n(Cc3cccc(Cl)c3)n21`, the Percent Effect is 0.397% in assay [1]; -4% in assay [2]; 8.75% in assay [3]; 4.81% in assay [4]; -5.11% in the assay on Trypanosoma cruzi; -3.35% in [5]. Besides, the Percent Effect in assay [6] is 5.36%; in the assay filed under Homo sapiens it was -6.59%; in assay [7] it was -5.29%; in assay [8], -2.56%; in assay [9], -4.31%.

As for `CC(=O)Nc1nc(C(=O)N2CCCC(n3ccnc3)C2)cs1` (stereo unspecified), the Percent Effect is -2.04% in [1]; -7.89% in assay [2]; -5.64% in assay [3]; -2.76% in assay [4]; -6.44% in the assay with Trypanosoma cruzi; 3.6% in [5]. Besides, the Percent Effect in [6] was -6.34%; in the assay filed under Homo sapiens, -6.45%; in assay [7], 2.46%; in [8], 1.24%; in [9] it was 5.04%.
